Data: PubChem BioAssay (NCATS)
Unmarked numbers belong to inactive results. How the calls were made is not given here.

test system: HIV-1 nucleocapsid protein NCp7 (binding to TG oligonucleotide); test: HIV Nucleocapsid (AID 346); settings: HIV-1 NC / fluorescein-TGTGTGTG probe, fluorescence polarization;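 further: potency is for inhibitors that block NC binding and lower polarization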
In short: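 Fluorescence polarization readout: labelled TG4xF oligo (10 nM) with 100 nM nucleocapsid protein, high-salt (250mM NaCl) Hepes pH 7.5 buffer containing zinc and fresh reducing agents. Compounds added by pin tool; incubation 1 hr, room temperature.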
Potency means the concentration at half of the fitted maximal effect.

SMILES | Potency [µM]
CCNc1ncc2nc(-c3ccc(F)cc3)c(=O)n(C[C@H]3CCCO3)c2n1 | > 20
O=C(c1cccc(F)c1)N1CCC2(CCCN(c3ncccn3)C2)CC1 | > 20
COCCn1c(=O)c(-c2cc(F)cc(F)c2)nc2cnc(Oc3ccccc3)nc21 | > 20
CC(=O)NCCNc1ncnc2ccc(-c3ccccc3Cl)cc12 | > 20
CN1CCN(c2ncc3nc(CCc4ccccc4)c(=O)n(C4CC4)c3n2)CC1 | > 20
O=c1c(-c2ccccc2)nc2cncnc2n1C1CC1 | > 20
Cc1noc(C)c1-c1nccc(N2CCNCC2)n1 | > 20
Cn1cc(-c2nc3cnc(Oc4ccccc4)nc3n(C3CC3)c2=O)c2ccccc21 | > 20
O=C(c1csnn1)N1CCC2(CC1)CCN(c1ccccc1)CC2 | > 20
Cc1noc(C)c1C(=O)N1CCC[C@@]2(CCN(c3ncccn3)C2)C1 | > 20
O=C(c1cnccn1)N1CCC2(CC1)CN(c1ccccc1)C2 | > 20
Cc1cnc(CNc2ncncc2-c2cccnc2)cn1 | > 20
O=c1c(-c2cc(F)cc(F)c2)nc2cncnc2n1Cc1ccccc1 | > 20
Cn1cccc1C(=O)N1CCC2(CCN(C(=O)Nc3cccc(C#N)c3)CC2)CC1 | > 20
COc1ccc(CNc2ncnc3ccc(-c4ccc(N(C)C)cc4)cc23)c(OC)c1 | > 20
COc1ncc2nc(-c3ccccc3)c(=O)n(Cc3cccs3)c2n1 | > 20
COc1ccc(Oc2ncc3ncc(=O)n(C[C@H]4CCCO4)c3n2)cc1 | > 20
CNc1ccnc(-c2ccccc2C(F)(F)F)n1 | > 20
CC(=O)NCCNc1ncnc2ccc(-c3ccccc3C(F)(F)F)cc12 | > 20
Cn1c(=O)c(-c2ccccc2)nc2cnc(N3CCNCC3)nc21 | > 20

SMILES | Potency [µM]
CCNc1ncc2nc(-c3ccc(Cl)cc3)c(=O)n(Cc3cccc(OC)c3)c2n1 | 14.6
O=c1c(-c2cccs2)nc2cnc(Oc3ccccc3)nc2n1Cc1cccs1 | > 20
CC(=O)N1CCC2(CC1)CCN(c1ncccn1)CC2 | > 20
Cn1c(=O)c(-c2cc(F)cc(F)c2)nc2cnc(N3CCNCC3)nc21 | > 20
CN(C)c1ccc(-c2cncnc2NCc2ccccc2)cc1 | > 20
Clc1ccccc1-c1cncnc1NCCN1CCOCC1 | > 20
COc1ccc2[nH]cc(CCNc3nc(-c4cccnc4)nc4ccccc34)c2c1 | > 20
COc1ccccc1CNc1ccnc(-c2cccc(NS(C)(=O)=O)c2)n1 | > 20
CN(C)c1ncc2nc(-c3ccc(Cl)cc3)c(=O)n(CCC#N)c2n1 | > 20
Cc1noc(C)c1C(=O)N1CCC2(CCCN(C(=O)Nc3cccc(F)c3)C2)CC1 | > 20
Cc1noc(C)c1-c1nc(NCCN2CCOCC2)c2ccccc2n1 | > 20
COc1ccc(C(=O)N2CCC3(CCCN(c4ccccn4)C3)CC2)cc1 | > 20
COc1ncc2nc(-c3cc(F)cc(F)c3)c(=O)n(C[C@H]3CCCO3)c2n1 | > 20
Cc1noc(C)c1-c1ccc2ncnc(NCCN3CCOCC3)c2c1 | > 20
CN(Cc1ccco1)c1ncnc2ccc(-c3cccc(NS(C)(=O)=O)c3)cc12 | > 20
CN(C)Cc1ccccc1-c1cc(-n2ccnc2)ncn1 | > 20
CS(=O)(=O)N1CCC[C@@]2(CCN(c3ccncc3)C2)C1 | > 20
COCCn1c(=O)c(-c2ccc(F)c(F)c2)nc2cncnc21 | > 20
CCNc1ncc2nc(CCc3ccccc3)c(=O)n(C3CC3)c2n1 | > 20
c1ccc2c(NCCN3CCOCC3)nc(-c3ccc4c(c3)OCO4)nc2c1 | > 20
